Out of some 310,000 compounds screened, about 14,000 (4.5%) showed an effect of 50% or more. Effects have a minus sign here. For the sample, strong results were picked, then their nearest neighbours and some compounds at random.
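Also: peak tail current of the secondary pulse compared with the same well before compound.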

human ether-à-go-go-related gene (hERG) potassium channel, sequence (Q12809 whole entry, looked up): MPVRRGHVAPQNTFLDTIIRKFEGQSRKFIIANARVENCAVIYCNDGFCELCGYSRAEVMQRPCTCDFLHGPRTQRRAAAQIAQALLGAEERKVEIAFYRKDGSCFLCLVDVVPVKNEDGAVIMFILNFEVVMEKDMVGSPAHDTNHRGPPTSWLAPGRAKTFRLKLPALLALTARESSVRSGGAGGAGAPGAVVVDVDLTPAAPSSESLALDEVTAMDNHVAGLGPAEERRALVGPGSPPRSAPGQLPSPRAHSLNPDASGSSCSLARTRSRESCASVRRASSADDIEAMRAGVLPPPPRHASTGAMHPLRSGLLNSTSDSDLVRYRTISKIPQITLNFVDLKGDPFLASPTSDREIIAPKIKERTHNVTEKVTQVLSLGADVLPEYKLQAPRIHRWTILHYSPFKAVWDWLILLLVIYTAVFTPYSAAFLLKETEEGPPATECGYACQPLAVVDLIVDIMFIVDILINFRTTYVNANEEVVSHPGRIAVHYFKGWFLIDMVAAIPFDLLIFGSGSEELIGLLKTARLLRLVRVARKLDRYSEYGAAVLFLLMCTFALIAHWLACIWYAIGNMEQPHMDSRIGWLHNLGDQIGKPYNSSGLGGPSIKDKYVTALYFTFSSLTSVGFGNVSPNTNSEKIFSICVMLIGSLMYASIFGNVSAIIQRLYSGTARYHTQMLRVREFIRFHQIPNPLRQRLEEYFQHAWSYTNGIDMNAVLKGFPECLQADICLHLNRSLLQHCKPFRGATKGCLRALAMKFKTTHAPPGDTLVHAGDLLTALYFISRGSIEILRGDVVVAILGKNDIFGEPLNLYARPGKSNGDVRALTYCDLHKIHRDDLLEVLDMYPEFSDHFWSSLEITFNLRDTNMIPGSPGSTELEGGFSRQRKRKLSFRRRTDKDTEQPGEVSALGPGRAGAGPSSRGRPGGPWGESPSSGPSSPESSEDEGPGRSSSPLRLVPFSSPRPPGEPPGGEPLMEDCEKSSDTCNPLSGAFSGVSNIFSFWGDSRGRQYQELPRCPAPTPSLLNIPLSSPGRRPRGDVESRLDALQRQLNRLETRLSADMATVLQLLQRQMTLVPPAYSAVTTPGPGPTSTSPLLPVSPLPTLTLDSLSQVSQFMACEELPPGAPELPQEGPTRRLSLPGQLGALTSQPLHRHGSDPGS

The experiment addresses human ether-à-go-go-related gene (hERG) potassium channel (human, UniProt Q12809). In words: primary screen, population patch clamp on CHO cells stably expressing hERG; higher = less effect of the substance.
Turning to `COc1ccc(C(CNC(=O)c2cccc(S(=O)(=O)N3CCCCC3)c2)N2CCCC2)cc1` (stereo not drawn), the “hERG current change (%, negative = inhibition) at 10uM” value came out at -43.8%.

In the case of `COCCN1CN(S(=O)(=O)c2ccccc2)c2nc3ccccc3nc21`, the “hERG current change (%, negative = inhibition) at 10uM” value came to -16.7%. For `Cc1nc(SCc2nc3ccccc3[nH]2)c2oc3ccccc3c2n1`, the “hERG current change (%, negative = inhibition) at 10uM” value was found to be 1.04%. As to `Cc1ccc(C(=O)C2CCN(S(=O)(=O)c3c(C)noc3C)CC2)cc1`, the “hERG current change (%, negative = inhibition) at 10uM” value was -67.3%. Consider `Cc1n[nH]c(C)c1S(=O)(=O)NCCc1ccc(Cl)cc1`, for which the “hERG current change (%, negative = inhibition) at 10uM” value is recorded as 5%.

With `O=C(Cn1c(-c2ccccc2)noc1=O)NCc1ccccc1`, the “hERG current change (%, negative = inhibition) at 10uM” value is 6.47%. For the molecule `CCOCCCn1c(=NC(C)=O)c(C(=O)OCC)cc2c(=O)n3ccccc3nc21`, the “hERG current change (%, negative = inhibition) at 10uM” value is on record as -22.9%. Turning to `C/C(=N\Nc1ccccc1)c1c(O)n(Cc2ccccc2)c(=O)[nH]c1=O`, the “hERG current change (%, negative = inhibition) at 10uM” value is 8.42%.

For `COC(=O)c1ccccc1NC(=S)NC(=O)c1ccc2c(c1)OCO2`, the “hERG current change (%, negative = inhibition) at 10uM” value is listed as 32.6%.

On to `COC(=O)c1sccc1NC(=S)Nc1cc(OC)ccc1OC`, for which the “hERG current change (%, negative = inhibition) at 10uM” value is listed as 30.4%. Regarding `O=C(c1cccs1)N1CCN=C1SCc1ccccc1`, the “hERG current change (%, negative = inhibition) at 10uM” value was 7.77%. Take `Cc1ccc(C2(c3noc(CN4CCOCC4)n3)CCCC2)cc1`: the “hERG current change (%, negative = inhibition) at 10uM” value is reported as 17.3%. With `C=CCn1c(SC(C)C#N)nc2sc(CC)cc2c1=O` (stereo not drawn), the “hERG current change (%, negative = inhibition) at 10uM” value was found to be -41.2%.

Take `COc1ccc(N2CCN(c3nc(NCCO)nc(N4CCOCC4)n3)CC2)cc1`: the “hERG current change (%, negative = inhibition) at 10uM” value turned out to be -1.07%. Consider `CC(NCCO)C(=O)C12CC3CC(CC(C3)C1)C2.Cl` (stereo not drawn), for which the “hERG current change (%, negative = inhibition) at 10uM” value is 13.1%.

Turning to `COC(=O)c1cc(S(=O)(=O)NCc2ccc3c(c2)OCO3)cn1C`, the “hERG current change (%, negative = inhibition) at 10uM” value is -0.484%. Take `CC(C)=C1SC(N2CCN(c3cccc(C(F)(F)F)c3)CC2)=NC1=O`: the “hERG current change (%, negative = inhibition) at 10uM” value was found to be -2.7%. As for `COCC(=O)Nc1ccc(F)cc1`, the “hERG current change (%, negative = inhibition) at 10uM” value is 18.6%.

As to `CCn1c2ccccc2c2cc(N=C3SC(CC(=O)Nc4ccccc4OC)C(=O)N3CCOC)ccc21` (stereo not drawn), the “hERG current change (%, negative = inhibition) at 10uM” value is reported as -3.75%. Turning to `COc1c(C)cc(C(=O)C2CCCN(Cc3cccc(C)n3)C2)cc1C` (stereo not drawn), the “hERG current change (%, negative = inhibition) at 10uM” value was -48.7%. Consider `O=C(NCCCc1ccccc1)c1ccc(CS(=O)Cc2ccccc2Cl)o1` (stereo not drawn), for which the “hERG current change (%, negative = inhibition) at 10uM” value was -76.2%. For the molecule `CC1(C)CC(=O)CC(C2(O)C(=O)N(Cc3ccccc3)c3ccccc32)O1` (stereo not drawn), the “hERG current change (%, negative = inhibition) at 10uM” value is 7.55%. With `O=C(NCCCn1ccnc1)/C(=C\c1cccnc1)NC(=O)c1ccco1` the figure was -0.164%; with `Cc1ccc(N2CC(C(=O)OCC(=O)c3ccc[nH]3)CC2=O)cc1` (stereo not drawn), -24.2%; with `COc1ccc(CNCC(O)(c2ccccc2)c2ccc(F)cc2)cc1OC` (stereo not drawn), -61.2%. For `Cc1cccc(COc2ncnc3nc[nH]c23)c1`, the “hERG current change (%, negative = inhibition) at 10uM” value came out at -6.73%. As to `Cc1ccc([N+](=O)[O-])cc1N=C(c1cccc([N+](=O)[O-])c1)N1CCOCC1`, the “hERG current change (%, negative = inhibition) at 10uM” value was -26%.

For `Cc1nn(-c2ccccc2)c(C)c1/C=N/NC(=O)CSc1nnc(SCc2cccc3ccccc23)s1`, the “hERG current change (%, negative = inhibition) at 10uM” value worked out at 6.33%.

For the molecule `CN(CC(=O)NCCN1CCN(Cc2ccccc2)CC1)S(=O)(=O)c1cccc2nsnc12`, the “hERG current change (%, negative = inhibition) at 10uM” value is listed as -25.4%. With `Cc1cc2c(cc1S(=O)(=O)Nc1c(C)cccc1C)n(C)c(=O)c(=O)n2C` the figure was -0.831%; with `CCCCCN(C(=O)CCC(=O)OCC(=O)c1ccc(C(C)(C)C)cc1)c1c(N)n(CCCC)c(=O)[nH]c1=O`, -33.7%. For `COc1ccc(-c2cn(-c3ccccc3)c(=S)[nH]2)cc1OC`, the “hERG current change (%, negative = inhibition) at 10uM” value is 16.1%.

For the molecule `CCn1c(SCC(=O)Nc2nc(C)c(C)s2)nnc1-c1ccco1`, the “hERG current change (%, negative = inhibition) at 10uM” value is listed as -68.8%. With `CC1CCC(C(C)C)C(OCC(O)CN2CCOCC2)C1.Cl` (stereo not drawn), the “hERG current change (%, negative = inhibition) at 10uM” value was -0.613%. Turning to `CCNC(=S)N1CCN(CCN=CC2=C(O)CC(C)(C)CC2=O)CC1`, the “hERG current change (%, negative = inhibition) at 10uM” value was -9.75%.

On to `CCN(CC)CCNCc1ccc(-c2ccc(Cl)cc2)o1.Cl`, for which the “hERG current change (%, negative = inhibition) at 10uM” value is -72.8%. In the case of `COc1ccc(CCn2c(=N)c(S(=O)(=O)c3ccc(Cl)cc3)cc3c(=O)n4ccccc4nc32)cc1`, the “hERG current change (%, negative = inhibition) at 10uM” value was 20.5%. As to `CCOC(=O)c1c(CN2CCN(c3ccccc3)CC2)oc2ccc(O)cc12`, the “hERG current change (%, negative = inhibition) at 10uM” value is recorded as -4.3%.

Take `COc1ccc(CN(C)CC(=O)Nc2cccc3ccccc23)cc1F`: the “hERG current change (%, negative = inhibition) at 10uM” value stood at -13.4%. Consider `CC(=O)Nc1ccc(Sc2ncccc2C(=O)Nc2cc(Cl)cc(Cl)c2)cn1`, for which the “hERG current change (%, negative = inhibition) at 10uM” value worked out at 26.7%. With `COc1ccc(CN2CCCC(C(=O)c3ccc4c(c3)OCO4)C2)c(F)c1` (stereo not drawn) the figure was -64.2%; with `O=C(CCCc1ccccc1)Nc1ccnn1C1CCN(Cc2ccc(CO)o2)CC1`, -10.5%.

In the case of `CNC(=S)N1C2CCCC1CC(NC(=O)c1ccc(F)cc1)C2` (stereo not drawn), the “hERG current change (%, negative = inhibition) at 10uM” value stood at 6.93%. As for `O=S(=O)(Nc1ccc2c(c1)OCCO2)c1cccc2nsnc12`, the “hERG current change (%, negative = inhibition) at 10uM” value is -11.2%. The result for `CCCCCCn1c(CN2CCCCC2CC)nc2c1c(=O)n(C)c(=O)n2C` (stereo not drawn) reads -51.9%. On to `CCCn1c(C(C)NC(=O)c2ccccc2)n[nH]c1=S` (stereo not drawn), for which the “hERG current change (%, negative = inhibition) at 10uM” value was 12.7%.

Consider `O=C(NCC(=O)N(CCc1ccccc1)C(C(=O)NC1CCCC1)c1cccnc1)c1ccco1` (stereo not drawn), for which the “hERG current change (%, negative = inhibition) at 10uM” value is -43.8%. With `O=C(Nc1ccc2c(c1)OCCO2)N1CCN(c2ccc(F)cc2)CC1`, the “hERG current change (%, negative = inhibition) at 10uM” value amounted to -5.49%. The result for `C(#Cc1ccccc1)CN1CCOCC1.Cl` reads 22.9%; that for `CS(=O)(=O)O.Clc1cccc2c1Sc1ccccc1CC2N1CCNCC1` (stereo not drawn), -72.4%. As to `O=C(COC(=O)CCC(=O)c1cccs1)Nc1cc(S(=O)(=O)N2CCOCC2)ccc1Cl`, the “hERG current change (%, negative = inhibition) at 10uM” value is on record as -53.5%. For the molecule `CN(C)CCCN(Cc1cc2cc3c(cc2[nH]c1=O)OCO3)C(=S)Nc1cccc(Cl)c1`, the “hERG current change (%, negative = inhibition) at 10uM” value is -45.7%. The result for `Cc1ccc(OCC(O)CN2CCN(CC(O)COC(C)C)CC2)c(C(C)(C)C)c1` (stereo not drawn) reads -65.2%; that for `COc1ccc(C(CNC(=O)c2cccc(S(=O)(=O)Nc3ccc(C)cc3)c2)N2CCCCC2)cc1` (stereo not drawn), -30.7%.

For the molecule `Cc1csc(=O)n1CCC(=O)OCC(=O)c1c(N)n(CC(C)C)c(=O)n(C)c1=O`, the “hERG current change (%, negative = inhibition) at 10uM” value was -26.2%. `Cn1c(N2CCOCC2)c(/C=N/O)c2ccccc21`: the “hERG current change (%, negative = inhibition) at 10uM” value was 7.51%.

As to `Cc1ccc(C)c(-n2nnnc2SCC(=O)NCC2CCCO2)c1` (stereo not drawn), the “hERG current change (%, negative = inhibition) at 10uM” value is recorded as -4.18%.

These data come from PMC4336329 (PLoS ONE, 2015).
